Where a name gives a salt, the structure may show the parent alone. ± gives the standard deviation or the standard deviation of the averaged measurements.
Key:
Conditions in all cases: 25 µM; exposure: 24-48 hpf
[1] = test system: Danio rerio Tg(wt1b:EGFP) embryo, pronephros; experiment: glomerular separation, fold change vs DMSO control; higher = glomeruli further apart (abnormal)
Summary of the method: (§1)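 Dechorionated Tg(wt1b:EGFP) zebrafish embryos were exposed to 25 μM compound in 0.5% DMSO, HEPES-buffered E3 with 0.003% PTU, from 24 to 48 hpf at 28.5°C. Pronephroi were imaged dorsally in agarose-filled 96-well plates (470 nm, 10 z-slices). On maximum projections, 16 reference points were set manually in Fiji and a macro computed distances and angles. Values more than 2 SD from the feature mean were excluded. Each feature is a fold change relative to the mean of same-day DMSO controls.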

[2] = test system: Danio rerio Tg(wt1b:EGFP) embryo, pronephros; experiment: glomerular width (mean of left and right), fold change vs DMSO control; higher = wider glomerulus
Summary of the method: as §1

[3] = test system: Danio rerio Tg(wt1b:EGFP) embryo, pronephros; experiment: fraction of imaged embryos annotated as normal kidney; higher = less nephrotoxic; extreme values may be limits of the assay
Summary of the method: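 From 24 to 48 hpf at 28.5°C, dechorionated Tg(wt1b:EGFP) zebrafish embryos in 12-well plates were kept in 5 mM HEPES-buffered E3 with 0.003% PTU, 0.5% DMSO and 25 μM compound. Pronephroi were imaged by widefield fluorescence at 470 nm and judged by eye from maximum projections. Reported is the proportion of embryos per treatment in the normal-kidney category.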

[4] = test system: Danio rerio Tg(wt1b:EGFP) embryo, pronephros; experiment: pronephric angle neck segment to proximal convoluted tubule (mean of left and right), fold change vs DMSO control; higher = larger pronephric angle
Summary of the method: as §1

Structure (SMILES)	glomerular separation [1]	glomerular width [2]	fraction of imaged embryos annotated as normal kidney [3]	pronephric angle neck segment [4]
CCC[C@H](N[C@@H](C)C(=O)N1[C@H](C(=O)O)C[C@@H]2CCCC[C@@H]21)C(=O)OCC [Perindopril]	0.827 ± 0.34	1.09 ± 0.028	0.917	0.98 ± 0.026
Cn1c([N+](=O)[O-])cnc1COC(N)=O [Ronidazole]	0.869 ± 0.18	0.99 ± 0.011	0.75	1.02 ± 0.016
C[C@H]1NC(=O)NC1=O [Methylhydantoin-5-(D)]	0.867 ± 0.33	0.991 ± 0.011	0.917	1.02 ± 0.02
O=C(O)CCCC[C@@H]1SC[C@@H]2NC(=O)N[C@@H]21 [Biotin]	0.993 ± 0.31	0.993 ± 0.043	0.917	1.02 ± 0.066
CC(=O)O[C@]1(C(C)=O)CC[C@H]2[C@@H]3C=C(C)C4=CC(=O)CC[C@@H]4[C@H]3CC[C@@]21C [Nomegestrol acetate]	1.02 ± 0.29	0.953 ± 0.054	0.909	1.131 ± 0.0084
C#C[C@]1(OC(C)=O)CC[C@H]2[C@@H]3CCC4=C[C@@H](OC(C)=O)CC[C@@H]4[C@H]3CC[C@@]21C [Ethynodiol diacetate]	1.12 ± 0.65	0.958 ± 0.052	0.75	1.13 ± 0.057
NC(=O)c1ncn([C@@H]2O[C@H](CO)[C@@H](O)[C@H]2O)n1 [Ribavirin]	0.913 ± 0.3	0.965 ± 0.025	0.75	0.985 ± 0.017
CC[C@@H](CO)NCCN[C@@H](CC)CO [Ethambutol dihydrochloride]	1.28 ± 0.4	0.965 ± 0.028	0.75	1.02 ± 0.076
NCCCC(O)(P(=O)(O)O)P(=O)(O)O [Alendronate sodium]	0.796 ± 0.25	0.984 ± 0.03	0.833	1 ± 0.041
NCCC[C@H](N)CC(=O)N[C@H]1CNC(=O)[C@H]([C@H]2C[C@H](O)NC(N)=N2)NC(=O)/C(=C/NC(N)=O)NC(=O)[C@H](CO)NC(=O)[C@H](CO)NC1=O [Viomycin sulfate]	1.23 ± 0.3	0.86 ± 0.0024	0.833	1.07 ± 0.088
COc1ccc(C2CNC(=O)C2)cc1OC1CCCC1 (configuration not stated) [Rolipram]	0.895 ± 0.31	0.955 ± 0.023	0.833	1.08 ± 0.086
CCN1C(=O)NC(c2ccccc2)C1=O (configuration not stated) [Ethotoin]	0.796 ± 0.17	0.998 ± 0.037	0.917	0.942 ± 0.014
CCOC(=O)[C@H](CCc1ccccc1)N[C@@H](C)C(=O)N1Cc2ccccc2C[C@H]1C(=O)O [Quinapril hydrochloride]	0.927 ± 0.39	0.987 ± 0.012	1	0.99 ± 0.015
C[N+]1(C)CCC(OC(=O)C(O)(c2ccccc2)C2CCCC2)C1 (configuration not stated) [Glycopyrrolate]	1.14 ± 0.48	1.02 ± 0.055	0.583	1.06 ± 0.028
CC1CC(OC(=O)c2ccccc2O)CC(C)(C)C1 (configuration not stated) [Homosalate]	0.865 ± 0.19	0.8777 ± 0.0016	0.667	1.15 ± 0.044
O=C(O)c1cc(/N=N/c2ccc(S(=O)(=O)Nc3ccccn3)cc2)ccc1O [Sulfasalazine]	0.959 ± 0.28	1.02 ± 0.016	0.917	0.999 ± 0.034
O=C1[C@H]2CCCC[C@H]2C(=O)N1CCCCN1CCN(c2nsc3ccccc23)CC1 [Perospirone]	1.25 ± 0.36	0.9761 ± 0.0054	1	1.05 ± 0.017
N=C(N=C(N)N)N1CCOCC1 [Moroxidine hydrochloride]	1.26 ± 0.44	1.07 ± 0.049	0.75	0.903 ± 0.039
COc1ccc2cc([C@H](C)C(=O)O)ccc2c1 [Naproxen]	2.89 ± 1.8	0.9508 ± 0.0065	0.167	1.52 ± 0.036
Nc1nc(=O)n([C@@H]2CS[C@H](CO)O2)cc1F [(-)-Emtricitabine]	1.08 ± 0.4	1.06 ± 0.019	0.917	0.999 ± 0.073

Structure (SMILES)	glomerular separation [1]	glomerular width [2]	fraction of imaged embryos annotated as normal kidney [3]	pronephric angle neck segment [4]
Cc1ccc(N(CC2=NCCN2)c2cccc(O)c2)cc1 [Phentolamine hydrochloride]	1.13 ± 0.33	1.08 ± 0.02	0.667	0.994 ± 0.018
CCN1CCCC1CNC(=O)c1cc(S(N)(=O)=O)ccc1OC (configuration not stated) [Sulpiride]	1.08 ± 0.28	1.02 ± 0.023	0.75	0.983 ± 0.032
NCCc1ccc(O)c(O)c1 [Dopamine hydrochloride]	1.08 ± 0.44	1.05 ± 0.054	0.917	1.011 ± 0.005
C[C@](N)(Cc1ccc(O)c(O)c1)C(=O)O [Methyldopa (L,-)]	1.03 ± 0.18	1.02 ± 0.081	0.909	1.001 ± 0.0027
O=c1oc2ccccc2c(O)c1Cc1c(O)c2ccccc2oc1=O [Dicumarol]	0.799 ± 0.23	0.772 ± 0.025	0.9	1.14 ± 0.08
CC(=O)Nc1ccc(CC(=O)O)cc1 [Actarit]	1.05 ± 0.28	1.116 ± 0.0018	0.667	0.998 ± 0.049
CC(=O)OCC1=C(C(=O)O)N2C(=O)[C@@H](NC(=O)Cc3cccs3)[C@H]2SC1 [Cephalothin sodium salt]	0.848 ± 0.31	0.923 ± 0.08	1	1.02 ± 0.028
Nc1nc(F)nc2c1ncn2[C@@H]1O[C@H](CO)[C@@H](O)[C@@H]1O [Fludarabine]	0.97 ± 0.29	0.997 ± 0.061	1	0.975 ± 0.025
CC(C(=O)O)c1cccc(Oc2ccccc2)c1 (configuration not stated) [Fenoprofen calcium salt dihydrate]	3.89 ± 1.7	0.88 ± 0.059	0	1.55 ± 0.027
CC1(C)O[C@@H]2C[C@H]3[C@@H]4C[C@H](F)C5=CC(=O)CC[C@]5(C)[C@H]4[C@@H](O)C[C@]3(C)[C@]2(C(=O)CO)O1 [Flurandrenolide]	1.09 ± 0.49	1.08 ± 0.04	0.333	0.979 ± 0.1
CN1C(C(=O)Nc2ccccn2)=C(O)c2ccccc2S1(=O)=O [Piroxicam]	6.43 ± 2.4	0.525 ± 0.012	0	1.78 ± 0.095
Nc1ccc(S(=O)(=O)Nc2ncccn2)cc1 [Sulfadiazine]	0.947 ± 0.41	1.03 ± 0.031	0.917	0.9587 ± 0.0092
COc1cccc(OC)c1C(=O)N[C@@H]1C(=O)N2[C@@H]1SC(C)(C)[C@@H]2C(=O)O [Methicillin sodium]	1.21 ± 0.55	1.05 ± 0.057	0.5	1 ± 0.037
N[C@@H]1CONC1=O [D-cycloserine]	0.796 ± 0.24	0.976 ± 0.075	0.75	0.9921 ± 0.0046
O=C(CCCN1CCC(O)(c2ccc(Br)cc2)CC1)c1ccc(F)cc1 [Bromperidol]	0.878 ± 0.23	1.03 ± 0.076	1	0.974 ± 0.038
CC(C)NC[C@H](O)COc1ccc(CC(N)=O)cc1 [(S)-(-)-Atenolol]	0.84 ± 0.24	0.918 ± 0.067	0.5	0.959 ± 0.08
COc1nc(C)nc(Cl)c1NC1=NCCN1 [Moxonidine]	1.07 ± 0.47	1.01 ± 0.011	1	0.96 ± 0.0097
CCCCC[C@H](O)/C=C/[C@@H]1[C@@H](C/C=C\CCCC(=O)O)[C@@H](O)C[C@H]1O [Dinoprost trometamol]	0.881 ± 0.18	1.01 ± 0.064	0.833	0.975 ± 0.043
CCCOc1ccc(C(=O)OCCN(CC)CC)cc1N [Proparacaine hydrochloride]	0.768 ± 0.39	0.93 ± 0.052	0.833	0.998 ± 0.041
CC(C)(C)NCC(O)c1cc(O)cc(O)c1 (configuration not stated) [Terbutaline hemisulfate]	1.1 ± 0.36	1 ± 0.029	0.75	1.01 ± 0.039

Structure (SMILES)	glomerular separation [1]	glomerular width [2]	fraction of imaged embryos annotated as normal kidney [3]	pronephric angle neck segment [4]
CC(=O)S[C@@H]1CC2=CC(=O)CC[C@]2(C)[C@H]2CC[C@@]3(C)[C@@H](CC[C@@]34CCC(=O)O4)[C@H]12 [Spironolactone]	0.838 ± 0.13	0.912 ± 0.011	1	0.986 ± 0.036
COc1c(O[C@@H]2O[C@H](CO)[C@@H](O)[C@H](O)[C@H]2O)cc2c(c1OC)-c1ccc(SC)c(=O)cc1[C@@H](NC(C)=O)CC2 [Thiocolchicoside]	1.03 ± 0.41	0.909 ± 0.018	0.833	0.932 ± 0.027
Nc1nc(CC(=O)Nc2ccc(CCNC[C@H](O)c3ccccc3)cc2)cs1 [Mirabegron]	0.841 ± 0.26	1.04 ± 0.067	0.833	0.965 ± 0.014
O=C(c1ccc(F)cc1)C1CCN(CCn2c(=O)[nH]c3ccccc3c2=O)CC1 [Ketanserin tartrate hydrate]	0.846 ± 0.25	0.939 ± 0.021	0.833	1.03 ± 0.046
NC(=O)OCC(O)COc1ccc(Cl)cc1 (configuration not stated) [Chlorphensin carbamate]	0.973 ± 0.47	0.982 ± 0.071	0.833	1.12 ± 0.099
C[C@H]1C[C@@H]2[C@H]([C@@H](O)C[C@@]3(C)[C@H]2CC[C@]3(O)C(=O)CO)[C@@]2(C)C=CC(=O)C=C12 [Methylprednisolone, 6-alpha]	1.11 ± 0.4	1.21 ± 0.11	0.833	1.06 ± 0.088
O=C1C(O)=C([C@H]2CC[C@H](c3ccc(Cl)cc3)CC2)C(=O)c2ccccc21 [Atovaquone]	1.05 ± 0.35	0.992 ± 0.027	0.917	0.959 ± 0.017
CCCCCCC[N+](CC)(CC)CCCCc1ccc(Cl)cc1 [Clofilium tosylate]	0.78 ± 0.37	1.04 ± 0.059	0.583	0.9834 ± 0.0086
COc1ccc(C(=O)c2ccccc2)c(O)c1 [Oxybenzone]	0.878 ± 0.34	1.09 ± 0.026	0.833	1.03 ± 0.02
O=C1[C@H](CC[C@H](O)c2ccc(F)cc2)[C@@H](c2ccc(O)cc2)N1c1ccc(F)cc1 [Ezetimibe]	1.28 ± 0.36	1.01 ± 0.015	0.75	0.992 ± 0.059
CC(=O)Nc1ccc(OCC(O)CNC(C)C)cc1 (configuration not stated) [Practolol]	1.01 ± 0.36	0.986 ± 0.081	0.833	1.02 ± 0.051
CN(C)CCOC1=Cc2ccccc2Sc2ccc(Cl)cc21 [Zotepine]	0.933 ± 0.24	0.983 ± 0.065	0.75	1.08 ± 0.11
Cc1cc2c(cc1S(N)(=O)=O)S(=O)(=O)CCC2 [Meticrane]	0.987 ± 0.28	0.9447 ± 0.0016	0.917	1.01 ± 0.04
CCCCC1=NC2(CCCC2)C(=O)N1Cc1ccc(-c2ccccc2-c2nnn[nH]2)cc1 [Irbesartan]	3.04 ± 1.1	0.56 ± 0.11	0.75	1.1 ± 0.022
CC(=O)O[C@]1(C(C)=O)CC[C@H]2[C@@H]3C=C(C)C4=CC(=O)CC[C@]4(C)[C@H]3CC[C@@]21C [Megestrol acetate]	1.27 ± 0.82	0.864 ± 0.029	0.917	0.9907 ± 0.0078
CC(=O)N(CC(C)C(=O)O)c1c(I)cc(I)c(N)c1I (configuration not stated) [Iocetamic acid]	0.546 ± 0.25	0.974 ± 0.011	0.917	0.986 ± 0.024
Cn1c(=O)c2c(ncn2CC(O)CO)n(C)c1=O (configuration not stated) [Diprophylline]	0.977 ± 0.2	0.966 ± 0.01	0.667	1.05 ± 0.051
C[n+]1ccccc1/C=N/O [Pralidoxime chloride]	0.691 ± 0.38	0.9582 ± 0.0035	0.833	1.039 ± 0.01
